Inconclusive results are not listed. Entries that show only a call come without a potency. Calls of active or inactive are those of the source. Calls follow the shape of the dose curve; as a rule, active = well fitted inhibition curve with a large enough effect; inconclusive = small, poorly fitted or top-dose-only effect; inactive = flat fitted curve, though single readings scatter.
Legend:
Experiment in all cases: qHTS profiling for inhibitors of Plasmodium falciparum proliferation (AID 504749); also: nearly all actives have a fitted effect of over 60% in size
Conditions in all cases: P. falciparum in erythrocytes, SYBR Green DNA, 72 h; series mostly up to 28.7 µM
ATS95 = tested on: ATS95
In short: (§1)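 Readout was DNA-dye fluorescence from lysed cultures, ex 485/em 535 nm. Parasitized red cells had grown 72 h with compound; data scaled between 0.29 uM artemisinin and DMSO wells and corrected using vehicle-only plates.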

C2A = tested on: C2A
In short: as §1

CP185 = tested on: CP185
In short: as §1

CP191 = tested on: CP191
In short: as §1

CP192 = tested on: CP192
In short: as §1

CP194 = tested on: CP194
In short: as §1

CP201 = tested on: CP201
In short: as §1

CP203 = tested on: CP203
In short: as §1

CP211 = tested on: CP211
In short: as §1

CP215 = tested on: CP215
In short: as §1
Potency is read from the fitted curve at half-maximal effect.

| Structure (SMILES) | Potency (ATS95) | Potency (C2A) | Potency (CP185) | Potency (CP191) | Potency (CP192) | Potency (CP194) | Potency (CP201) | Potency (CP203) | Potency (CP211) | Potency (CP215) |
| --- | --- | --- | --- | --- | --- | --- | --- | --- | --- | --- |
| O=CC=O | inactive | inactive | inactive | inactive | inactive | inactive | inactive | inactive | inactive | inactive |
| C[N+]1(C)C2CCC1CC(OC(=O)c1c[nH]c3ccccc13)C2 (stereo not given) | inactive | inactive | inactive | inactive | inactive | inactive | inactive | inactive | inactive | inactive |
| c1ccc2cc(CC3=NCCN3)ccc2c1 | inactive | inactive | inactive | inactive | inactive | inactive | inactive | inactive | inactive | inactive |
| CN1c2ccccc2C(NCCCCCCC(=O)O)c2ccc(Cl)cc2S1(=O)=O (stereo not given) | inactive | inactive | inactive | inactive | inactive | inactive | inactive | inactive | inactive | inactive |
| O[C@H]1[C@H]2[C@H](O)CCCN2C[C@H]1O | inactive | inactive | inactive | inactive | inactive | inactive | inactive | inactive | inactive | inactive |
| C=CCN1CCC23c4c5ccc(O)c4O[C@H]2C(=O)CC[C@@]3(O)C1C5 (stereo not given in full) | inactive | inactive | inactive | inactive | inactive | inactive | inactive | inactive | inactive | inactive |
| O=[N+]([O-])C(Br)(CO)CO | inactive | inactive | inactive | inactive | inactive | inactive | inactive | inactive | inactive | inactive |
| O=C(CS(=O)C(c1ccccc1)c1ccccc1)NO (stereo not given) | inactive | inactive | inactive | inactive | inactive | inactive | inactive | inactive | inactive | inactive |
| CCOC(=O)c1ccccc1C(=O)OCC | inactive | inactive | inactive | inactive | inactive | inactive | inactive | inactive | inactive | inactive |
| CC(=O)OO | inactive | inactive | inactive | inactive | inactive | inactive | inactive | inactive | inactive | inactive |
| O=C1CCO1 | inactive | inactive | inactive | inactive | inactive | inactive | inactive | inactive | inactive | inactive |
| C=CCN(C1=NCCN1)c1c(Cl)cccc1Cl | inactive | inactive | inactive | inactive | inactive | inactive | inactive | inactive | inactive | inactive |
| CC(C)Nc1ccc(Nc2ccccc2)cc1 | 7.94 µM (active) | 8.91 µM (active) | 8.91 µM (active) | 4.47 µM (active) | 5.36 µM (active) | 3.38 µM (active) | 4.78 µM (active) | 8.49 µM (active) | 3.79 µM (active) | 4.26 µM (active) |
| CCON=O | inactive | inactive | inactive | inactive | inactive | inactive | inactive | inactive | inactive | inactive |
| COC1=CC=C2[C@H]3Cc4ccc(OC)c5c4[C@@]2(CCN3C)[C@H]1O5 | inactive | inactive | inactive | inactive | inactive | inactive | inactive | inactive | inactive | inactive |
| COC([CH2][Hg])CNC(=O)c1ccccc1OCC(=O)O (stereo not given) | inactive | inactive | inactive | inactive | inactive | inactive | inactive | inactive | inactive | inactive |
| CC[N+](C)(CC)CCOC(=O)C(O)(c1ccccc1)c1ccccc1 | inactive | inactive | inactive | inactive | inactive | inactive | inactive | inactive | inactive | inactive |
| O=C1CC[C@@]2(O)C3Cc4ccc(O)c5c4C2(CCN3CC2CC2)[C@H]1O5 (stereo not given in full) | inactive | inactive | inactive | inactive | inactive | inactive | inactive | inactive | inactive | inactive |
| CCCC(C)C1(CC)C(=O)NC(=O)NC1=O (stereo not given) | inactive | inactive | inactive | inactive | inactive | inactive | inactive | inactive | inactive | inactive |
| O=C(O)C(Cl)(Cl)Cl | inactive | inactive | inactive | inactive | inactive | inactive | inactive | inactive | inactive | inactive |
| O=c1[nH]cc(N(CCCl)CCCl)c(=O)[nH]1 | inactive | inactive | inactive | inactive | inactive | inactive | inactive | inactive | inactive | inactive |
| c1csc(C2(N3CCCCC3)CCCCC2)c1 | inactive | inactive | inactive | inactive | inactive | inactive | inactive | inactive | inactive | inactive |
| CCCC(C)(COC(N)=O)COC(=O)NC1CC1 (stereo not given) | inactive | inactive | inactive | inactive | inactive | inactive | inactive | inactive | inactive | inactive |
| Clc1ccc(Cl)cc1 | inactive | inactive | inactive | inactive | inactive | inactive | inactive | inactive | inactive | inactive |
| S=C(S)N1CCNCC1 | inactive | inactive | inactive | inactive | inactive | inactive | inactive | inactive | inactive | inactive |
| FC(F)OC(F)(F)C(F)Cl (stereo not given) | inactive | inactive | inactive | inactive | inactive | inactive | inactive | inactive | inactive | inactive |
| O=P(O)(O)C(Cl)(Cl)P(=O)(O)O | inactive | inactive | inactive | inactive | inactive | inactive | inactive | inactive | inactive | inactive |
| NCC(O)c1cccc(O)c1 (stereo not given) | inactive | inactive | inactive | inactive | inactive | inactive | inactive | inactive | inactive | inactive |
| CNC(C)C(O)c1ccc(O)cc1 (stereo not given) | inactive | inactive | inactive | inactive | inactive | inactive | inactive | inactive | inactive | inactive |
| CC(=O)OC1CN2CCC1CC2 (stereo not given) | inactive | inactive | inactive | inactive | inactive | inactive | inactive | inactive | inactive | inactive |
